# According to PubChem BioAssay AID504891 (National Center for Advancing Translational Sciences (NCATS), 2011):
# Out of some 390,000 compounds screened, about 35 (0.009%) were called active. A call without a number means that no potency is given here. Inconclusive results (about 6%) are left out. Calls come from the whole dose curve; as a rule, active = well fitted inhibition curve with a large enough effect in the polarisation, with a control signal flat (not every such curve was filed as active); inconclusive = small, poorly fitted or top-dose-only effect, or effect the other way, or a change in a side signal; inactive = no such curve, though single readings can be large or run the other way; the % refers to the polarisation. The full list was thinned out, with actives kept by preference.
# Target: Peptidyl-prolyl cis-trans isomerase NIMA-interacting 1 (Homo sapiens) (UniProt Q13526)
# Assay: qHTS Assay to Find Inhibitors of Pin1
# Conditions: Pin1 FP peptide displacement, HiFluor488, 10 min; series mostly up to 115 µM
# Description: NIH Molecular Libraries Probe Production Network [MLPCN]
# NIH Chemical Genomics Center [NCGC]
# The unique chemical properties of Pro allow for the adoption of two completely distinct amide bond conformations (cis and trans). Peptidyl-prolyl cis/trans isomerases (PPIases) are evolutionary conserved enzymes that catalyze cis/trans isomerization of peptidyl-prolyl peptide bonds. Distinct from all other PPIases such as cyclophilins and FK506-binding proteins (FKBPs), Pin1 binds a subset of phos.Ser/Thr-Pro-containing proteins using its protein-targeting WW domain and isomerizes only specific phos.Ser/Thr-Pro bonds, which cannot be effectively catalyzed by other known PPIases.
# Pin1-catalyzed conformational regulation can control a spectrum of activities of many key regulators in diverse cellular processes such as cell growth, genotoxic and other stress responses, immune response, germ cell development, neuronal differentiation and survival. Pin1 has emerged as a novel molecular timer that modulates its multiple targets at various steps of a given cellular process to synergistically control the amplitude and duration of a cellular response or process. Importantly, Pin1 is tightly regulated by multiple levels and its deregulation has an important role in a growing number of pathological conditions, including cancer, Alzheimer's disease, aging, asthma and microbial infection, providing a potentially new therapeutic option.
# The goal of this screen is to find small-molecule inhibitors of Pin1 using a fluorescence polarization competition assay. A HiFluor-488-labeled peptide binds to the active site of Pin1 and can be displaced by compounds. Compounds were screened as a concentration-titration series that ranged from 57 uM to 0.7 nM.
# NCGC Assay Protocol Summary:
# Pin1 (0.6 uM) was dispensed into black, solid 1536-well plates at 2 uL/well in 10 mM HEPES (pH 7.5), 10 mM NaCl, 0.01% Tween20, 1 mM DTT, and 1% glycerol. Then, 23 nL of compounds or DMSO were delivered to each well using a pin tool. Two uL of Pin1-1b-HiFluor488 peptide (10 mM HEPES (pH 7.5), 10 mM NaCl, 0.01% Tween20, 1 mM DTT, and 1% glycerol, 0.02 uM Pin1-1b-HiFluor488) was then dispensed, and plates were incubated at room temperature for 10 min. The plates were measured on a ViewLux plate reader for fluorescence polarization signal using a 480/20 nM nm excitation filter and 540/25 nM nm S and P emission filters with a 20 second exposure. The %Activity was determined from the corrected fluorescence polarization values. Unlabeled Pin1-1c peptide was used as a control (3.5 mM two-fold serial; 20 uM final concentration) along with a 1x (0.3 uM) and 0x (no-enzyme) Pin1 enzyme control to normalize %Activity of identified inhibitors; 0x enzyme values corresponded to 100%Activity (full inhibition), while 1x Pin1 enzyme values were used to normalize 0%Activity (no inhibition).
# Concentration-response curves were fitted to the signals arising from the resulting fluorescence polarization. The concentration-effect curves were then classified based on curve quality (r2), response magnitude and degree of measured activity, and compounds were subsequently categorized based on their curve class.
# Keywords: Peptidyl prolyl isomerase, Pin1, fluorescence polarization, MLSMR, MLPCN, NIH Roadmap, qHTS, NCGC
# Potency is the fitted concentration of half-maximal effect.
# Peptidyl-prolyl cis-trans isomerase NIMA-interacting 1 (Homo sapiens), sequence (Q13526 whole entry, looked up): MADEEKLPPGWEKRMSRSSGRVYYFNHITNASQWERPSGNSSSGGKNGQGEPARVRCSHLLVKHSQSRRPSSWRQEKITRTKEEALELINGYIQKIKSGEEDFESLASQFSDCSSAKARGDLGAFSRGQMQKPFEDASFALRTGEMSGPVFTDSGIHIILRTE
SMILES,"activity, negative = inhibition",Potency
COc1cccc(C(=O)N(Cc2cccc(Cl)c2)Cc2ccco2)c1,inactive,–
COc1cccc(OC2=NS(=O)(=O)c3ccccc32)c1,inactive,–
C=C1CCN(Cc2ccc(OC)cc2)S(=O)(=O)c2ccccc21,inactive,–
Cc1ccc(Cl)cc1NC(=O)Cc1ccc(-n2c(C)nc3cccnc32)cc1,inactive,–
O=C1CCc2cc(S(=O)(=O)Nc3cccc(Oc4ccccc4)c3)ccc2N1,inactive,–
CCOC(=O)N1CCc2c(sc3c2c(=O)n(Cc2ccccc2)c(=O)n3CC(=O)Nc2cccc(C)c2)C1,inactive,–
CCOC(=O)c1cccc(NC(=O)Cn2cnc3nc4c(cc3c2=O)CCCC4)c1,inactive,–
O=C(O)c1ccc(Cn2c(SCc3ccc(F)cc3)nc3ccncc32)cc1,inactive,–
Cc1ccc(-c2nc3ccccn3c2Nc2c(C)cccc2C)o1,inactive,–
O=C(NCC1CC1)C1(C(F)(F)F)C/C(=C\CCO)CCCO1 (centres undefined),inactive,–
O=S(=O)(NCCc1nnc2ccc(SCc3ccc(Cl)cc3Cl)nn12)c1ccccc1,inactive,–
COC(=O)c1ccc(NC(=O)c2cnn(-c3ccc(Cl)cc3)c2C2CCN(C(=O)OC(C)(C)C)CC2)cc1,inactive,–
O=C(CSCc1cnn(-c2ccccc2)c1-n1cccc1)NCc1ccc(Cl)cc1,inactive,–
CC1CCCN(S(=O)(=O)c2ccc3[nH]c(=O)cc(C(=O)NCCc4ccc(Cl)cc4)c3c2)C1 (centres undefined),inactive,–
COc1ccc(-c2ccc(C3C4C=CCCC4(C)C(=O)N3Cc3ccccc3)c(F)c2)cc1OC (centres undefined),inactive,–
NC(=O)C1CCN(c2ncc(-c3ccc(Cl)cc3)s2)CC1,inactive,–
COc1cccc(C2C(C(=O)Nc3ccc(C)cc3C)=C(C)Nc3c(C(=O)Nc4ccccc4)cnn32)c1 (centres undefined),inactive,–
c1coc(CCNc2ncnc3ccc(-c4ccc5c(c4)OCO5)cc23)c1,inactive,–
Cc1ccc(C(=O)NC2CCN(C#N)CC2)cc1,inactive,–
COCCNC(=O)CSc1nc(-c2ccccc2)[nH]c1-c1ccc(C)cc1,inactive,–
CCC(=O)N1CCc2cc(CNS(=O)(=O)c3ccc(Br)s3)ccc21,inactive,–
CC(C)(C)c1ccc(C(=O)NCC(c2ccc(Cl)cc2)N2CCOCC2)cc1 (centres undefined),inactive,–
COc1ccc(OC)c(NC(=O)CSc2nc3ccccc3nc2N2CCCCC2)c1,inactive,–
Cc1ccc(S(=O)(=O)N2CCN(c3nc(-n4cnc5ccccc54)nc4ccccc34)CC2)cc1,inactive,–
Cc1cc(C)n2ncc(C(=O)N3CCCC3)c2n1,inactive,–

SMILES,"activity, negative = inhibition",Potency
Cc1c(-c2cccc(NC(=O)C(C)(C)C)c2)nc2ncccn12,inactive,–
COC(=O)c1ccccc1NC(=O)c1ccc(C#N)cc1,inactive,–
Cc1ccc(Cn2ncc3c4sc(C)cc4n(C)c3c2=O)c(C)c1,inactive,–
NC(=O)C1CCN(c2cc(-c3ccc4c(c3)OCCCO4)ncn2)CC1,inactive,–
N#Cc1nc(NCc2ccc(Cl)c(Cl)c2)c2ncn(CCCO)c2n1,inactive,–
Cc1ccc(-c2nnc3c4ccccc4c(C)nn23)cc1NC(=O)c1cccc(Br)c1,inactive,–
O=c1c2ccccc2nc2sc(Nc3ccc(Oc4ccccc4)cc3)nn12,inactive,–
O=c1c2ccccc2nc2sc(Nc3ccc4c(c3)OCO4)nn12,inactive,–
CC(=O)NC(c1cccs1)c1cc(Cl)c2cccnc2c1O (centres undefined),inactive,–
COc1ccc(-c2ccc3ncnc(NCc4cccs4)c3c2)cc1OC,inactive,–
CCN(CC)S(=O)(=O)c1ccc2c(c1)N(CC(=O)NCc1ccccc1)C(=O)CS2,inactive,–
COc1cc(Cl)c(C)cc1Nc1nnc(-n2nc(C)cc2C)c2ccccc12,inactive,–
O=C(CSc1nc(-c2cccc(F)c2)[nH]c1-c1ccccc1)Nc1ccc2c(c1)OCO2,inactive,–
Cc1cc2c(s1)c1cnn(Cc3cc(F)c(Cl)cc3Cl)c(=O)c1n2C,inactive,–
Cc1cc(C(=O)OCC(=O)N2C(C)CCCC2C)c2ccccc2n1 (centres undefined),inactive,–
O=C(OCC#CCSc1nnc(-c2ccco2)o1)c1ccc(F)cc1,inactive,–
Cc1cccc(CNC(=O)c2cnc3sc(N4CCCCC4)nn3c2=O)c1,inactive,–
CN(C(=O)COC(=O)c1cc(-c2ccco2)nc2ccccc12)C1CCS(=O)(=O)C1 (centres undefined),–,35.5 µM (active)
COC(=O)c1ccccc1S(=O)(=O)Nc1ccc(OC)cc1,inactive,–
COc1ccc(C2Nc3cccc(OC)c3C(=O)N2Cc2ccccc2)cc1COc1ccc(NC(C)=O)cc1 (centres undefined),inactive,–
COc1cc(C(=O)N2CCN(c3ccc(Nc4ccc(C)cc4)nn3)CC2)cc(OC)c1OC,inactive,–
CCOC(=O)c1ccc(NC(=O)CC2C(=O)N(c3ccccc3)C(=O)N2Cc2cccs2)cc1 (centres undefined),inactive,–
CCOc1ccc2oc(=O)cc(CN3CCN(C(=O)c4ccc(F)cc4)CC3)c2c1,inactive,–
C#CCOc1ccc(C2CC(=O)Nc3c2c(C)nn3-c2nc(C)cc(C)n2)cc1 (centres undefined),inactive,–
